Measured values as given in PubChem BioAssay.
The source made the active and inactive calls.

How the values were obtained:
[1] = tested on: Plasmodium falciparum Sir2 (PF13_0152, Sir2A); experiment: Plasmodium falciparum Sir2A binding compounds – biochemical, small-molecule microarray, 635 nm fluorescence, primary screen (AID 1098); details: fluorescence 635 nm, higher = more signal;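 further: score merges spot fluorescence intensity with its signal-to-noise ratio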
[2] = probe aDKK1 binding to arrayed compounds – biochemical, biotinylated probe, 635/667 nm fluorescence, primary screen (AID 1099); details: small-molecule microarray, higher = more signal;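 further: score merges 667nm spot fluorescence with signal to noise across triplicate slides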
[3] = probe aCHRDL2 binding to arrayed compounds – biochemical, biotinylated probe, 635/667 nm fluorescence, primary screen (AID 1100); details: small-molecule microarray, higher = more signal
[4] = change in splice reporter luminescence, either direction, cell-based, HEK293, spliceosome inhibition project, primary screen (AID 1101); details: HEK293 splicing luciferase reporter, 24 h, higher = more signal, called active from +8 up or from −8 down;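 further: HEK293 cells carrying a splicing-competent luciferase reporter gene; test concentration not given here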
[5] = target: Fibroblast growth factor 10 (Homo sapiens) (UniProt O15520); experiment: compounds binding fibroblast growth factor 10 – biochemical, small-molecule microarray, 635 nm fluorescence, primary screen (AID 1102); details: FGF10 binding, fluorescence 635 nm, higher = more signal
Sequence of Fibroblast growth factor 10 (Homo sapiens) (O15520 whole entry, looked up): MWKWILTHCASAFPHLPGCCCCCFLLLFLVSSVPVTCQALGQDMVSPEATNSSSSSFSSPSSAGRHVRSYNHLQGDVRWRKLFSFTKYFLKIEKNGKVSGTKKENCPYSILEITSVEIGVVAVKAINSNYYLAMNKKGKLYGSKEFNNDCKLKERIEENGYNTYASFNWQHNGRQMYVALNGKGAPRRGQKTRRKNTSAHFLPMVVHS

[6] = tested on: glycogen synthase kinase-3 (GSK3A per assay name; protocol says GSK3B); experiment: compounds binding glycogen synthase kinase-3 – biochemical, small-molecule microarray, 635 nm fluorescence, GSK3A, primary screen (AID 1103); details: fluorescence 635 nm, higher = more signal; further: the record names both GSK3A and GSK3B
[7] = target: Epidermal growth factor receptor (Homo sapiens) (UniProt P00533); experiment: compounds binding epidermal growth factor receptor – biochemical, small-molecule microarray, 635 nm fluorescence, primary screen (AID 1104); details: EGFR binding, higher = more signal;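 further: score merges 667 nm emission intensity with spot signal to noise over triplicate slides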
Sequence of Epidermal growth factor receptor (Homo sapiens) (P00533 whole entry, looked up): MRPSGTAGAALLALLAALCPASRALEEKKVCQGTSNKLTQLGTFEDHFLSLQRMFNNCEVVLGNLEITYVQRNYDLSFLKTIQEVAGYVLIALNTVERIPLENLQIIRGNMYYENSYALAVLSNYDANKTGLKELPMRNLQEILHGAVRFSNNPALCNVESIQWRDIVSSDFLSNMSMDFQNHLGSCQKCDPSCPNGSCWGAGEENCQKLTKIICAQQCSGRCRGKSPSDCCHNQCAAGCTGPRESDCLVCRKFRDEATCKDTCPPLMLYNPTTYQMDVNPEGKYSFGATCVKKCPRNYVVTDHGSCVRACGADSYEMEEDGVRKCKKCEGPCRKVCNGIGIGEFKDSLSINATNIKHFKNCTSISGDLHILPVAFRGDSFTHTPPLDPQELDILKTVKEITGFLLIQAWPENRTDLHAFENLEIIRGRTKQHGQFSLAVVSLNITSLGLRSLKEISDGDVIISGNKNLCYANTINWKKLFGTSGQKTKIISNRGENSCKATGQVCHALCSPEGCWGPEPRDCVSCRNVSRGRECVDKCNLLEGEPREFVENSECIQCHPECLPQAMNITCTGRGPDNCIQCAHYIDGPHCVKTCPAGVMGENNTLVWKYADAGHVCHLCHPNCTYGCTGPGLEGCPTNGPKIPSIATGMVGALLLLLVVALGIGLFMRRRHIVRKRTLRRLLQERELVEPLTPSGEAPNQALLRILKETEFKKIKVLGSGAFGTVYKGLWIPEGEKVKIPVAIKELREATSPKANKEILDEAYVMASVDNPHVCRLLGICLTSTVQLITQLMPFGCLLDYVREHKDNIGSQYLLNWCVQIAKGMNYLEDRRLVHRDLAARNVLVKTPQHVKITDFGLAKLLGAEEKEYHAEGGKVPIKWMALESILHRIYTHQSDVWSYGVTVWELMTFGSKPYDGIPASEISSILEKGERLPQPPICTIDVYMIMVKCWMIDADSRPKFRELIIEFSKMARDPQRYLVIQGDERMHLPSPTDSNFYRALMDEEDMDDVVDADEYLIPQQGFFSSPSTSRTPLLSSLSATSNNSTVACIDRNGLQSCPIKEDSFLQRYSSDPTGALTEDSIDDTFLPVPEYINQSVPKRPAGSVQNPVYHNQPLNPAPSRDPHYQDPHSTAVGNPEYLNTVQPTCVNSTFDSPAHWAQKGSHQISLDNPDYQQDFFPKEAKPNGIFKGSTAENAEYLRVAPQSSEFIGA

[8] = target: Follistatin-related protein 3 (Homo sapiens) (UniProt O95633); experiment: compounds binding follistatin-related protein 3 – biochemical, small-molecule microarray, 635 nm fluorescence, primary screen (AID 1105); details: FSTL3 binding, higher = more signal;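 further: score merges emission near 667 nm and signal to noise per printed spot across three slides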
Sequence of Follistatin-related protein 3 (Homo sapiens) (O95633 whole entry, looked up): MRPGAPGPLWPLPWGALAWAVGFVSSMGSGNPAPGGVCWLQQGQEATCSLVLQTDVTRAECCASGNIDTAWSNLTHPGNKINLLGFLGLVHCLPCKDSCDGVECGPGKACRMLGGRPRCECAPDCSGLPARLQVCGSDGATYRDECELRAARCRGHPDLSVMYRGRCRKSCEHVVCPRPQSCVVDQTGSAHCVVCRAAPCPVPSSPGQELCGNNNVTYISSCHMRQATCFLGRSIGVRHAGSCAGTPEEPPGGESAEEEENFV

[9] = target: Dickkopf-related protein 1 (Homo sapiens) (UniProt O94907); experiment: small molecules binding DKK1 protein – biochemical, small-molecule microarray, 635 nm fluorescence scan, primary screen (AID 1106); details: higher = more signal;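 further: score merges emission near 667 nm with signal to noise over three replicate slides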
Sequence of Dickkopf-related protein 1 (Homo sapiens) (O94907 whole entry, looked up): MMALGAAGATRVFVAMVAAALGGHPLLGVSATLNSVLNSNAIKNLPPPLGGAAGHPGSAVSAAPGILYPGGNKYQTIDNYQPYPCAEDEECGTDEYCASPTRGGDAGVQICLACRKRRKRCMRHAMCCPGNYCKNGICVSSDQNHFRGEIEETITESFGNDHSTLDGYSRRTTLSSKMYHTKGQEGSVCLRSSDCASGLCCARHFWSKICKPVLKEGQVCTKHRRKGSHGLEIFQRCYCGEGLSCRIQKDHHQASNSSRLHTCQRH

[10] = tested on: Inhibin beta A chain (activin A); experiment: small molecules binding activin A – biochemical, small-molecule microarray, 635 nm fluorescence scan, primary screen (AID 1107); details: INHBA, higher = more signal;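 further: mouse activin A protein probed at 4.33 µg/mL on printed slides; score merges bound-protein fluorescence near 667 nm with spot signal-to-noise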
[11] = tested on: Human papillomavirus type 1a protein E7 (residues 44-93); experiment: small molecules binding HPV E7 44-93 – biochemical, small-molecule microarray, residues 44-93, 635 nm fluorescence, primary screen (AID 1108); details: fluorescence 635 nm, higher = more signal;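 further: E7 fragment applied at 1 µg/mL in TBST for 1 h at 4 C; score combines spot fluorescence with its signal to noise ratio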
[12] = hepatitis C replication reporter changes, two-sided – Huh7 cells, luciferase reporter, HCV replication inhibitor project, primary screen (AID 1109); details: Huh7 HCV replicon luciferase reporter, 48 h; higher = more signal;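 further: huh7 hepatoma cells harbouring a luciferase neomycin HCV replicon reporter; luciferase luminescence as measure of HCV replicon replication; test concentration not given here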
[13] = target: Left-right determination factor 2 (Homo sapiens) (UniProt O00292); experiment: small molecules binding LEFTY2 protein – biochemical, small-molecule microarray, 635 nm fluorescence scan, primary screen (AID 1110); details: higher = more signal
Sequence of Left-right determination factor 2 (Homo sapiens) (O00292 whole entry, looked up): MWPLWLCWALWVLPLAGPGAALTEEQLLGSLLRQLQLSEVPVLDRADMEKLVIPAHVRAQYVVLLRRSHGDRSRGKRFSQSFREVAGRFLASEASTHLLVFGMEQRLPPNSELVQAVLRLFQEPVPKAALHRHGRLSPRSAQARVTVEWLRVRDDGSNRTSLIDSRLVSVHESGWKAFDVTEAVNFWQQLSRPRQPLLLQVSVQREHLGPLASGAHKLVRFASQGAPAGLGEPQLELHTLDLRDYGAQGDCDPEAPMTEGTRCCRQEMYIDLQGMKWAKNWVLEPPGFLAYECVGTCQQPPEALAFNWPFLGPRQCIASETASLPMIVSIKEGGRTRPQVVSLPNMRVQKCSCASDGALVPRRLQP

[14] = target: Calmodulin-1 (Homo sapiens) (UniProt P0DP23); experiment: small molecules binding calmodulin-1 with EGTA – biochemical, small-molecule microarray, Cy5-labelled CALM1, profiling panel (AID 1111); details: Cy5-CALM1 binding fluorescence, higher = more signal;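 further: labelled calmodulin applied in Tris saline Tween buffer holding calcium plus EGTA and DTT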
[15] = target: Calmodulin-1 (Homo sapiens) (UniProt P0DP23); experiment: small molecules binding Ca-loaded calmodulin-1 – biochemical, small-molecule microarray, Cy5-labelled CALM1, plus calcium, artefact control for SMM control-protein annotation, profiling panel (AID 1112); details: Cy5-CALM1 binding fluorescence, higher = more signal;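 further: score merges spot fluorescence with signal to noise from triplicate slides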
[16] = probe aWnt5a binding to arrayed compounds – biochemical, biotinylated probe, 635/667 nm fluorescence, primary screen (AID 1113); details: small-molecule microarray, higher = more signal;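 further: score merges 667 nm fluorescence intensity with signal-to-noise per printed feature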
[17] = probe aShh binding to arrayed compounds – biochemical, biotinylated probe, 635/667 nm fluorescence, primary screen (AID 1114); details: small-molecule microarray, higher = more signal;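 further: probe is biotin-labelled aShh protein from a stem cell growth factor screen; measures binding of labelled protein to compounds printed on the slide; score merges feature fluorescence at 667 nm with signal-to-noise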
[18] = probe aNog binding to arrayed compounds – biochemical, biotinylated probe, 635/667 nm fluorescence, primary screen (AID 1115); details: small-molecule microarray, higher = more signal;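 further: probe is biotinylated aNog protein used at 0.15 µg/mL for 1 h at 4 C; z-score combines 667 nm fluorescence of each spot with its signal to noise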
[19] = target: Torsin-1A-interacting protein 1 (Homo sapiens) (UniProt Q5JTV8); experiment: compound microarray binding of lysate hLAP1 – cell lysate, small-molecule microarray, COS7 lysate, 635/667 nm fluorescence, primary screen (AID 1116); details: 635 nm fluorescence, higher = more signal
Sequence of Torsin-1A-interacting protein 1 (Homo sapiens) (Q5JTV8 whole entry, looked up): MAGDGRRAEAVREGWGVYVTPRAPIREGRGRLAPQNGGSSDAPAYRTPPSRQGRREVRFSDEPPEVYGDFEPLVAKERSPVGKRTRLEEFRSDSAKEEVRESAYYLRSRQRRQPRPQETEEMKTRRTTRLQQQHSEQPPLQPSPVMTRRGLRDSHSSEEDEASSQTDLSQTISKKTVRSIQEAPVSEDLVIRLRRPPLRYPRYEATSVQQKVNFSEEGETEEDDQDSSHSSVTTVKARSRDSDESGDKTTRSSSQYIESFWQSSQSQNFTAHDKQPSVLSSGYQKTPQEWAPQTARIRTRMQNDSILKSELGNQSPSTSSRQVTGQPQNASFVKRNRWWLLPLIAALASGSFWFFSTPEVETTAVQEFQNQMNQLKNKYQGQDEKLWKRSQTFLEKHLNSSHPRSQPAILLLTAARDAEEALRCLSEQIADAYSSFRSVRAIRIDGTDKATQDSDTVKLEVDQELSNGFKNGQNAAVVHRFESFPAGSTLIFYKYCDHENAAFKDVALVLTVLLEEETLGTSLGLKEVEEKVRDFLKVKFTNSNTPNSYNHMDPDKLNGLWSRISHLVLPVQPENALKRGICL

[20] = target: Alpha-bungarotoxin (Bungarus multicinctus) (UniProt P60615); experiment: compounds binding labelled alpha-BTX control protein – biochemical, small-molecule microarray, Alexa647 label, 635/667 nm fluorescence, artefact control for SMM control protein annotation, profiling panel (AID 1117); details: alpha-BTX-A647 binding fluorescence, higher = more signal
Sequence of Alpha-bungarotoxin (Bungarus multicinctus) (P60615 whole entry, looked up): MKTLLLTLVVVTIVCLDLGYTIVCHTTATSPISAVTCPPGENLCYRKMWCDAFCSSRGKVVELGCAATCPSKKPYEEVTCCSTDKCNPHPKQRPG

Row | Compound | composite z-score [1] | composite z-score [2] | composite z-score [3] | z-score [4] | composite z-score [5] | composite z-score [6] | composite z-score [7] | composite z-score [8] | composite z-score [9] | composite z-score [10] | composite z-score [11] | z-score [12] | composite z-score [13] | composite z-score [14] | composite z-score [15] | composite z-score [16] | composite z-score [17] | composite z-score [18] | composite z-score [19] | composite z-score [20]
1 | [N-]=[N+]=Nc1ccccc1C[C@@]1(C(=O)N2CCOCC2)N=C(c2ccc(OCCCO)cc2)O[C@@H]1c1ccccc1N=[N+]=[N-] | 0.668 | 1.35 | 1.13 | 0.144 (inactive) | 0.997 | 1.29 | 0.215 | 1.28 | 0.444 | 0.937 | 0.457 | -2.29 | 0.095 | 1.04 | 0.804 | -0.0398 | 0.102 | 0.293 | 0.842 | 2
2 | CC(=O)NCCCC[C@@H]1NC(=O)[C@H]2C[C@@H](C(=O)NCCCCCCN(C)C)[C@@H](c3cccc(OCCO)c3)N2C1=O | 1.5 | 0.822 | 0.649 | 0.567 (inactive) | 1.39 | 1.36 | 1.64 | 1.1 | 1.77 | 0.298 | 1.37 | 1.33 | 1.45 | -1.81 | -1.32 | -0.0185 | 0.323 | -0.0083 | 2.25 | 1.41
3 | CO[C@@H]1COC(=O)[C@H](C)NC(=O)CC=C[C@@H](C)[C@H](OC)COC(=O)[C@H](C)NC(=O)CC=C[C@H]1C | 0.343 | -0.58 | -0.717 | -0.415 (inactive) | 0.43 | 0.57 | 0.55 | 0.66 | 0.503 | 0.136 | 0.0508 | -0.0787 | 0.787 | -0.202 | -1.26 | -0.0684 | -0.223 | -0.248 | 0.0309 | -0.59
4 | O=C1O[C@H](c2ccccc2)[C@H](c2ccccc2)N2[C@H]1[C@@H](C(=O)NC[C@H](O)c1ccccc1)[C@]1(C(=O)Nc3ccc(C#CC4=CCCCC4)cc31)[C@H]2c1ccc(OCCO)cc1 | 1.06 | 0.607 | 0.469 | -1.33 (inactive) | 0.313 | 1.27 | 0.386 | 0.968 | 0.703 | 1.05 | 0.567 | -1.91 | 0.377 | 0.977 | 0.385 | -0.0519 | 0.0711 | 0.0884 | 0.6 | 1.38
5 | CC(C)(C)OC(=O)CC[C@@]1(C(=O)NCc2ccccc2)N=C(c2ccc(OCCCO)cc2)O[C@@H]1c1ccccc1 | 1.64 | 1.29 | 1.31 | -0.791 (inactive) | 0.556 | 1.26 | -0.152 | 0.545 | 0.144 | 0.119 | 1.33 | -3.13 | 0.144 | 2.4 | 1.26 | 0.0077 | 0.14 | 0.92 | 2.67 | 2.97
6 | CC(C)CN1C(=O)[C@@]2(Cc3ccccc31)c1ccccc1C(=O)N(C1CCCCC1)[C@H]2c1ccc(CO)cc1 | -0.23 | 0.262 | 1.02 | -1.41 (inactive) | -0.706 | -1.24 | -0.894 | -1.34 | -1.66 | 0.977 | -0.973 | -0.192 | -0.841 | -0.0258 | 0.644 | -0.0944 | -0.0626 | 0.697 | -0.256 | -1.06
7 | CCOC(=O)C[C@H]1[C@H](OC(=O)c2ccccc2-c2ccccc2)[C@@H](NC(=O)C2CCCCC2)c2cc(OCCCO)ccc2N1C(=O)c1ccccc1 | 0.253 | -0.116 | -0.489 | -1.02 (inactive) | 1.43 | 0.524 | 0.797 | 0.437 | 0.436 | 0.16 | 0.0771 | -1.4 | 1.13 | -0.0784 | -0.083 | -0.213 | -0.283 | -0.0502 | 0.584 | 0.148
8 | COc1ccc([Si](C)(C)[C@H]2[C@H](CCO)O[C@@]3(C(=O)N(Cc4ccccc4)c4ccc(N5C(=O)c6cccc7cccc5c67)cc43)[C@@H]2C)cc1 | 0.0883 | 0.153 | 0.633 | -1.1 (inactive) | -0.558 | -0.636 | -0.835 | -0.574 | -0.784 | 0.629 | -0.137 | -4.5 | -0.681 | 0.793 | 0.906 | -0.124 | -0.0769 | 0.0936 | 0.461 | 0.524
9 | C=CCN(C(=O)C1N(c2ccc(CCO)cc2)C(=O)C2C(C(=O)O)C3C=CC21O3)C(C)(C)C (stereo not given) | 1.86 | -0.214 | 1.24 | -1.32 (inactive) | -1.86 | -0.723 | -3.08 | -2.73 | -4.35 | -1.06 | -0.266 | 0.333 | -2.38 | -0.428 | 0.966 | -0.287 | -0.27 | -0.219 | 1.71 | -2.69
10 | C=CC(=O)O[C@@H](Cc1ccccc1)[C@H]1C2C=CCCC=C2CN1Cc1cccc(Cl)c1 (stereo not given in full) | -0.426 | 0.0657 | 0.502 | -0.855 (inactive) | -0.281 | -1.21 | -0.506 | -0.87 | -0.143 | 1.11 | -2.98 | -1.08 | -0.195 | -0.82 | 0.484 | -0.148 | 0.0022 | -0.267 | -0.103 | -0.439
11 | C=C(C)[C@@H]1CC=C(C(O)C2C=CC3C(=O)NC(=O)C3N2Nc2ccccn2)CC1 (stereo not given in full) | 1.66 | 0.946 | 0.287 | 1.1 (inactive) | 1.14 | 1.32 | 1.88 | 1.65 | 2.16 | 1.81 | 0.355 | -0.308 | 1.57 | 0.206 | -0.815 | 0.116 | 0.358 | 0.145 | 1.06 | 2.09
